Our source for the Percent Effect values is ChEMBL document CHEMBL3988442, “University of Dundee, Small-Polar-MMV Screening Library” (2021).

The structures appear in SMILES notation. For some of these results: Results with a measured potency or affinity are listed apart.

Common to all, as to design: scale not given: direction of the effect not stated beside the values
In test [1] the target is Protein translocase subunit SecA (Escherichia coli (strain K12)) (UniProt P10408). The experiment in a line: Assay to Identify E. coli SecA ATPase Inhibitors. Format: functional. The note with it: 30 µM.
Test [2] deals with T1, Ubiquitin-activating enzyme e1, putative (Leishmania donovani (strain BPK282A1)) (UniProt E9BSI1).
T1 sequence (whole entry): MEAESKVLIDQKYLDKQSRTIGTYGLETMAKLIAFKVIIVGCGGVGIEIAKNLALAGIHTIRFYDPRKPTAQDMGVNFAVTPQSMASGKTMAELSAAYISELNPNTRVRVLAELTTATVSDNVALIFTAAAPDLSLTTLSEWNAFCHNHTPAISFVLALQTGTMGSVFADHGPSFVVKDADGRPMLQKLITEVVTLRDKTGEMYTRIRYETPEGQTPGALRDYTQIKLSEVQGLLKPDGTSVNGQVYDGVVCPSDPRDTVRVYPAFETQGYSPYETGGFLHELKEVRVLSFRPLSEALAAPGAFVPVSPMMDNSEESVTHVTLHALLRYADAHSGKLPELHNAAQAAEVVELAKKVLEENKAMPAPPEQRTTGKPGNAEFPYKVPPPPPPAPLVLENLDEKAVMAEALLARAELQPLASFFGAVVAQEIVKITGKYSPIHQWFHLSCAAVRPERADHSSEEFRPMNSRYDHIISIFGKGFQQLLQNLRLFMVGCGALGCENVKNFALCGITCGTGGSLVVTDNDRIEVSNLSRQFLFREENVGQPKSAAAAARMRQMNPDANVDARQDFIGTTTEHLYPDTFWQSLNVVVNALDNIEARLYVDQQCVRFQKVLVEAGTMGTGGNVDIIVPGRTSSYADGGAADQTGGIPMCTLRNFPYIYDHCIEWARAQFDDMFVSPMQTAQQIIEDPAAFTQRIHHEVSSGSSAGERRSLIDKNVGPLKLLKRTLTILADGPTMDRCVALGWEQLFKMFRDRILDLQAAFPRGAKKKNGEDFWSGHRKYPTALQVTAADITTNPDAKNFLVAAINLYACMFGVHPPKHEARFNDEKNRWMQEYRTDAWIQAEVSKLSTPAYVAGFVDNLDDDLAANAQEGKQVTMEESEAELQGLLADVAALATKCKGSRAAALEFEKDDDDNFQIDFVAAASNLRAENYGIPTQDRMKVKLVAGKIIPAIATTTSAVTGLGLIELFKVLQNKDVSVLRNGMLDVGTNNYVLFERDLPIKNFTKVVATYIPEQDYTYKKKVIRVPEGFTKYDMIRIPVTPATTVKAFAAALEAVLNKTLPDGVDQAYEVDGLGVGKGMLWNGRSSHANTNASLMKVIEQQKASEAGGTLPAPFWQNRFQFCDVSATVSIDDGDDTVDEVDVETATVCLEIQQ
Description: Leishmania donovani Ubiquitin Activating Enzyme (LdE1). Format: functional. To be noted: 30 µM.

In test [3] the target is AMP-activated protein kinase, AMPK (Homo sapiens) (UniProt P54646+O43741+P54619+Q9UGJ0+Q9Y478+Q13131+Q9UGI9). The experiment in a line: AMP-dependent Kinase enzyme assay. An in vitro enzyme assay that detects ADP turnover that is directly proportional to AMPK activity. This uses naive AMPK that is activated during the assay with MK-8722. Format: functional. The note with it: 30 µM.

In test [4] the target is Sialic acid-binding Ig-like lectin 9 (Homo sapiens) (UniProt Q9Y336). The experiment in a line: Hs-Siglec9 ALPHAscreen SOP 20170721. The note with it: 10 µM.
Test [5] relates to Trypanosoma cruzi. The experiment in a line: Trypanosoma cruzi phosphomannomutase and mannose-1-phosphate guanylyltransferase assay. Format: functional. The note with it: 10 µM.
Test [6] has as its target T2, Arginase-2, mitochondrial (Homo sapiens) (UniProt P78540).
T2 sequence (whole entry): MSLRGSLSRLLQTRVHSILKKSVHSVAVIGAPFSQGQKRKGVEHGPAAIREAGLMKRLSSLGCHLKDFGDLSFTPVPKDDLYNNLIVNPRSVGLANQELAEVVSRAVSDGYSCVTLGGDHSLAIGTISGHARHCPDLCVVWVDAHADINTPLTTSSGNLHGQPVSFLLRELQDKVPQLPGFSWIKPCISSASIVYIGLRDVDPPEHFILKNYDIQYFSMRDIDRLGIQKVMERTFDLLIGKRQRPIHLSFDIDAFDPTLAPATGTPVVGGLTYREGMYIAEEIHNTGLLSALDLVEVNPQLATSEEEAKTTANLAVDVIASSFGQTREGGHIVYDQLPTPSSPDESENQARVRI
The experiment in a line: in vitro enzyme assay to detect the production of urea directly proportional to the activity of Arginase II. Note: in the data most compounds retested in dose-response had high values. Format: functional. To be noted: 33.3 µM.

In test [7] the target is T3, Proteasome subunit beta (Trypanosoma cruzi) (UniProt O96673).
T3 sequence (whole entry): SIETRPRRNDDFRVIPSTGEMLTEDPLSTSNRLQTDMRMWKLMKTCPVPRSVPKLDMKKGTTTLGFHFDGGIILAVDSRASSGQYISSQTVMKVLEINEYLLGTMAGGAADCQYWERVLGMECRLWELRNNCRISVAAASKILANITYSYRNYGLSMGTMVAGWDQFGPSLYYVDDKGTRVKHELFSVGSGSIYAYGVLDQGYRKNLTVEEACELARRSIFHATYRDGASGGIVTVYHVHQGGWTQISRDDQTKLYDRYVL
The experiment in a line: Trypanosoma cruzi proteasome chymotrypsin-like activity (TcProtChymo) assay. Note: in the data most compounds retested in dose-response had high values. Format: functional. The note with it: 9.37 µM.

The species entered for test [8] is Homo sapiens. Description: To identify inhibition of the IFN signalling (Jak-Stat) pathway via expression of an eGFP reporter gene under the control of an IFN-stimulated response element (ISRE) containing MxA promoter. Format: functional. To be noted: 30 µM.
In test [9] the target is T4, Tyrosyl-tRNA synthetase, putative (Trypanosoma cruzi (strain CL Brener)) (UniProt Q4DSP6).
T4 sequence (whole entry): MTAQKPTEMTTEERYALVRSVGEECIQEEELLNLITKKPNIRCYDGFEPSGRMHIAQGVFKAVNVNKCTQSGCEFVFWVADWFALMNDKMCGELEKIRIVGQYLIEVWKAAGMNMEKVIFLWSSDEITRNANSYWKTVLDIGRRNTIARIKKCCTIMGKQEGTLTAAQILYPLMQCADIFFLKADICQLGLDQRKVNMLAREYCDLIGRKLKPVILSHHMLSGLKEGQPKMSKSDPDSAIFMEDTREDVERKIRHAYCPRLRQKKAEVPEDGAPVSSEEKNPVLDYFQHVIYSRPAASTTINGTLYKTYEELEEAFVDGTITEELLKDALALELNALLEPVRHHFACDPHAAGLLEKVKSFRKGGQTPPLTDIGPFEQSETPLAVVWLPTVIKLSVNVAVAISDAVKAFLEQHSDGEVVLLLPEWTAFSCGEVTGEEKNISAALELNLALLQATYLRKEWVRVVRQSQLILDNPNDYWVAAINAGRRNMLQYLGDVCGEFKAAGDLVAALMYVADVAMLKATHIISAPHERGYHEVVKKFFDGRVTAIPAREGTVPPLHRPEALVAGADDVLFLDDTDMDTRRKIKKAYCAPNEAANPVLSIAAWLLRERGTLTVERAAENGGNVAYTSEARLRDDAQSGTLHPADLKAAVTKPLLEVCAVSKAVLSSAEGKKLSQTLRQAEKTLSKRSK
The experiment in a line: Trypanosoma cruzi tyrosyl tRNA synthetase (TcYRS) _High Tyrosine SOP. Note: in the data most compounds retested in dose-response had high values. Format: functional. To be noted: 30 µM.

The target in test [10] is T4, Tyrosyl-tRNA synthetase, putative (Trypanosoma cruzi (strain CL Brener)). Description: Trypanosoma cruzi tyrosyl tRNA synthetase (TcYRS) SOP. Format: functional. To be noted: 30 µM.
Test [11] addresses Chromo domain-containing protein 1 (Saccharomyces cerevisiae (strain ATCC 204508 / S288c) (Baker's yeast)) (UniProt P32657). Description: ScCHD-1 Enzyme Inhibition Assay. Note: in the data most compounds retested in dose-response had high values. Format: functional. The note with it: 30 µM.

Protein translocase subunit SecA (Escherichia coli (strain K12)), sequence (P10408 whole entry): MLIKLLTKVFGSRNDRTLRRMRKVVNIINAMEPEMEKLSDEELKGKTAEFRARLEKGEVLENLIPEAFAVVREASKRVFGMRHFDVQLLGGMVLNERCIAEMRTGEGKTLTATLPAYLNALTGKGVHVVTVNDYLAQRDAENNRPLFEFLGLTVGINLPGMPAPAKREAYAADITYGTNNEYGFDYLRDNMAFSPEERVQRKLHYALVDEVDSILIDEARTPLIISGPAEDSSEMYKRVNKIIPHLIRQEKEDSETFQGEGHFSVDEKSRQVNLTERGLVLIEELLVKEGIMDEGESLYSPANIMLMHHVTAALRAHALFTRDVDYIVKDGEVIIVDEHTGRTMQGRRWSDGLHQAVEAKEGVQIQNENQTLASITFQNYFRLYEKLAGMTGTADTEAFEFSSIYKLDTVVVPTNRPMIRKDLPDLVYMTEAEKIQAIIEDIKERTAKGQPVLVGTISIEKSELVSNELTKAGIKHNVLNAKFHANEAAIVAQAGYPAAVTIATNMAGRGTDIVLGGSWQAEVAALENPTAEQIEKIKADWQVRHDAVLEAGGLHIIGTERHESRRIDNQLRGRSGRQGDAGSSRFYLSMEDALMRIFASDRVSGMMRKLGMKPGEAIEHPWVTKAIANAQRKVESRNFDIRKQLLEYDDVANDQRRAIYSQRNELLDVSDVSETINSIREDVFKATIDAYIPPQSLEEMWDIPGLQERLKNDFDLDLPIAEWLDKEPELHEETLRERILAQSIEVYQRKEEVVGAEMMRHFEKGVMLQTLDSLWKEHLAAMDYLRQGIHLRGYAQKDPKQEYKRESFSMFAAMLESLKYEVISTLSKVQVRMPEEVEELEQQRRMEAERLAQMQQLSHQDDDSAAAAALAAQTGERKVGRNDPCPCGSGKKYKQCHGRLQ
Sialic acid-binding Ig-like lectin 9 (Homo sapiens), sequence (Q9Y336 whole entry): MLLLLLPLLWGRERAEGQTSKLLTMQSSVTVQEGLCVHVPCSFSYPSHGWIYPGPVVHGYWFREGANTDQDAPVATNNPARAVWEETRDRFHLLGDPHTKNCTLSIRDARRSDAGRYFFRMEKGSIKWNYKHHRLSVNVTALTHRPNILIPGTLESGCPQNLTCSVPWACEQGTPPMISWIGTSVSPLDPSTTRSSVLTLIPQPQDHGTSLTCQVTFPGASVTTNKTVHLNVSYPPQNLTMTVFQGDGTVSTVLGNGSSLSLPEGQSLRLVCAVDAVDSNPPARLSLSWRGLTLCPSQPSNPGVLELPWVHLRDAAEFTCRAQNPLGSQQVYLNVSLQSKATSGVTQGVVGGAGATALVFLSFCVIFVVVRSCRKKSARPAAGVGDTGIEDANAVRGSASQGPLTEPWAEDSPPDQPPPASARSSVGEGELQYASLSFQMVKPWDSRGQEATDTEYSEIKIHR
Chromo domain-containing protein 1 (Saccharomyces cerevisiae (strain ATCC 204508 / S288c) (Baker's yeast)), sequence (P32657 whole entry, the tested form may be a part): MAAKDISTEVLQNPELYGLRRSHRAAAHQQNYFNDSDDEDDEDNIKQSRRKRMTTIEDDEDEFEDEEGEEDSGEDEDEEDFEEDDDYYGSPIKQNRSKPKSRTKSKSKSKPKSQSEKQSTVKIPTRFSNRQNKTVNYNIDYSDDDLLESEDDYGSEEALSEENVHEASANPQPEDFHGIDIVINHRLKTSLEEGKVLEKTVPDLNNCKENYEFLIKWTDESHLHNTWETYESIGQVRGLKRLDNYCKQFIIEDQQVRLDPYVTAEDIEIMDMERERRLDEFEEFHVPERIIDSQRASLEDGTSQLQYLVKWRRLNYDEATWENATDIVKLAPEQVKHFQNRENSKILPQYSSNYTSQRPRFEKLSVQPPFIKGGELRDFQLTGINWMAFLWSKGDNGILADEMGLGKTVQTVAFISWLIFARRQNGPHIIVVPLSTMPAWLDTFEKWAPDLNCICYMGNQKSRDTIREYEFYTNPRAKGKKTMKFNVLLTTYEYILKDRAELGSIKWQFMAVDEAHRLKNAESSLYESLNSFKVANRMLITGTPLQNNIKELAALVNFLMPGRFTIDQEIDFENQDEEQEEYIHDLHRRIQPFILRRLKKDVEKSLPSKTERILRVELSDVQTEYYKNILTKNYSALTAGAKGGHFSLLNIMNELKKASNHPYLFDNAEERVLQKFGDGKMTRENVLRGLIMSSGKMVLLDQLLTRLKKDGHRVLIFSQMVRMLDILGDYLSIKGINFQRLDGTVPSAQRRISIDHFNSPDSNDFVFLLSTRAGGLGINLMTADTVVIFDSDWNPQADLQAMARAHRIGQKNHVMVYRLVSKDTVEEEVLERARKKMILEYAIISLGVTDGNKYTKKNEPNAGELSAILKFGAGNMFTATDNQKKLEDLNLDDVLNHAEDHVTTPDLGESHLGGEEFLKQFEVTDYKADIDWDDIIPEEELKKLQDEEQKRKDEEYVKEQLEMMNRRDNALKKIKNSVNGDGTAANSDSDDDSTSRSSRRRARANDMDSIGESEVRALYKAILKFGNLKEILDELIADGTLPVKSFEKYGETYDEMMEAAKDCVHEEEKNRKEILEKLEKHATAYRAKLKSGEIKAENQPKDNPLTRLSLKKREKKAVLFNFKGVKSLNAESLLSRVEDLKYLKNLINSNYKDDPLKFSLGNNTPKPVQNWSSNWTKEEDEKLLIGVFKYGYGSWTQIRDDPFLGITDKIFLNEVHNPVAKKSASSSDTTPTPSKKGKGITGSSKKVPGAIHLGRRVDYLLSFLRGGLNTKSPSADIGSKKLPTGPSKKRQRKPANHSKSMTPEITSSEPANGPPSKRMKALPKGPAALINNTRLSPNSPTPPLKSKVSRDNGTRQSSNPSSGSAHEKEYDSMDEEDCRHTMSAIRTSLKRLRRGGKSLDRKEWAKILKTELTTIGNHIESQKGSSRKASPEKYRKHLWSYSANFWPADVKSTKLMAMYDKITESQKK

In the case of `CCn1nnc2c1C(COC)CN(Cc1cccs1)C2` (stereo not drawn), the Percent Effect in [1] is -2.49%; in test [2], 5.41%; in [3], 4.39%; in test [4], 6.4%; in [5], 4.69%; in [6], 1.67%. In addition, the Percent Effect in test [7] was 12.3%; in test [8], -4.92%; in [9], 4.95%; in test [10], 8.54%; in [11], -4.09%.
Regarding `COc1ccc(OCC(=O)NC(C)c2ccc(F)cc2)c(C(=O)O)c1` (stereo not drawn), the Percent Effect in [1] is -5.45%; in [2], 5.41%; in test [3], 1.14%; in [4] it was 2.91%; in test [5], 2.05%; in test [6], 5.21%. The Percent Effect in test [7] was 0.944%; in test [8], -0.568%; in [9], 4.3%; in test [10], 13.6%; in test [11] it was -5.02%.
Regarding `Cc1ncc(CNC(=O)Cc2ccc(Cl)cc2)c(C2CCCN2C)n1` (stereo not drawn), the Percent Effect was -5.53% in test [1]; -1.35% in test [2]; 18.1% in test [3]; 5% in test [4]; -2.96% in test [5]; -2.55% in test [6]. The Percent Effect in [7] was 8.74%; in test [8], 1.58%; in [9], -1.07%; in [10], -1.3%; in test [11], 0.76%.
Regarding `CN(C)c1ncc(-c2cc(C(=O)O)n(CC3CC3)c2)cn1`, the Percent Effect in test [1] was -1.6%; in [2], -2.7%; in test [3], 5.47%; in test [4], -3.4%; in test [5], 1.95%; in [6], -0.833%. The Percent Effect is 7.69% in test [7]; 7.22% in test [8]; 5.94% in [9]; -3.66% in test [10]; -8.88% in test [11].
For the molecule `CS(=O)(=O)CC(=O)N1C[C@@H]2COC[C@]2(c2nnc(C3CC3)o2)C1`, the Percent Effect was -5.11% in test [1]; 21.3% in [2]; -7.29% in [3]; -4.69% in test [4]; 3.86% in test [5]; -53.9% in [6]. For the same molecule, the Percent Effect in test [7] was 14%; in [8], 19.8%; in test [9], 3.12%; in test [10], 22.5%; in test [11], -11.9%.
As to `Cn1cnc2c1C(COCc1cccnc1)N(Cc1ccccn1)CC2` (stereo not drawn), the Percent Effect in test [1] is -3.69%; in test [2] it was 8%; in test [3], -12.6%; in [4], 2.61%; in [5] it was 7.53%; in test [6] it was -51.8%. Moreover, the Percent Effect in test [7] was 5.47%; in test [8] it was 3.9%; in [9] it was 4.17%; in test [10] it was -55%; in test [11], -7.17%.
For the molecule `CN(C)C(=O)C1CCCN1CCCNC(=O)c1ccccc1F` (stereo not drawn), the Percent Effect in test [1] was -2.29%; in [2], 8.22%; in test [3] it was -4.32%; in test [4], 2.43%; in test [5] it was -0.783%; in [6], 0.909%. Further, the Percent Effect in [7] was 15.6%; in [8] it was 12.8%; in test [9] it was 5.38%; in test [10] it was 12.5%; in test [11], -3.39%.
`COCCN(C)CCN1CC2(CCN(C3CCCOC3)CC2)OC1=O` (stereo not drawn): the Percent Effect in [1] is -2.07%; in test [2], 20.8%; in test [3], -4.24%; in test [4], 3.41%; in test [5], 0.295%; in [6], -11%. Besides, the Percent Effect in test [7] was 16.5%; in test [8], 11.4%; in [9], 3.23%; in test [10], 18.5%; in test [11], -6.77%.
